Drawing on ChEMBL document CHEMBL1961873, “Compounds: GSK PKIS; Assays: Nanosyn kinase panel” (2012), this text covers inhibition for 33 compounds.

In general, inhibition refers to the relative decrease from the control value, in per cent.

Chain of Fibroblast growth factor receptor 3 (Homo sapiens) (P22607 23-806 limits assumed): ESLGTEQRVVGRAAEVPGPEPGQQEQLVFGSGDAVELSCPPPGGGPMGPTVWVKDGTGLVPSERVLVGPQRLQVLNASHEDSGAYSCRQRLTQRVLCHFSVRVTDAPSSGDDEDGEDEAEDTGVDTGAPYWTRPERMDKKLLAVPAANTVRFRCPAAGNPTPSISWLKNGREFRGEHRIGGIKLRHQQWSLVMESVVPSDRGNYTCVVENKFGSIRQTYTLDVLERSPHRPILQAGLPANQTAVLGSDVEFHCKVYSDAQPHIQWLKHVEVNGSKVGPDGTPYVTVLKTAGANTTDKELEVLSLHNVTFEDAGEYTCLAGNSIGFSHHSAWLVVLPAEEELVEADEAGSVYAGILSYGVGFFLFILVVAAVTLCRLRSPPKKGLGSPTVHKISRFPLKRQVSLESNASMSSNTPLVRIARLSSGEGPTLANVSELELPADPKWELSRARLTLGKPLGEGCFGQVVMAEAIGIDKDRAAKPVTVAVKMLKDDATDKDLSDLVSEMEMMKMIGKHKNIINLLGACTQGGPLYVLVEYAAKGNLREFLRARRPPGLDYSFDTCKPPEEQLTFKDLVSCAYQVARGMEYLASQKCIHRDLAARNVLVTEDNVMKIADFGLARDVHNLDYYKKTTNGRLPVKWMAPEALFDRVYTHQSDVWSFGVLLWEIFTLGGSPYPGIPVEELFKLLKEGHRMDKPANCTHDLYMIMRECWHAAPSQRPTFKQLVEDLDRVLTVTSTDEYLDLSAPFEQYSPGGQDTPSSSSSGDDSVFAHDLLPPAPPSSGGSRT

The first experiment has as its target Fibroblast growth factor receptor 3 (Homo sapiens) (UniProt P22607). Conditions: at 0.1 µM.
In the case of `CS(=O)(=O)CCN(CC#N)Cc1ccc(-c2ccc3ncnc(Nc4ccc(OCc5cccc(F)c5)c(Cl)c4)c3c2)o1`, the inhibition is -1.19%.

Consider `CC(=O)Nc1cccc(C#Cc2cncnc2Nc2ccc(OCc3cccc(F)c3)c(Cl)c2)n1`, for which the inhibition is -1.4%.

For the compound `COc1ccccc1Nc1ncc(-c2ccccc2)o1`, the inhibition was 6.19%.

As for `NS(=O)(=O)c1cccc(-c2ccc3c(NC(=O)C4CC4)n[nH]c3c2)c1`, the inhibition was -0.12%.

As for `Cc1nnc(-c2ccc(C)c(-c3ccc(C(=O)Nc4cccc(C#N)c4)cc3)c2)o1`, the inhibition is 2.6%.

In the case of `COc1ccc(-c2nn3ncccc3c2-c2ccnc(Nc3ccc(Cl)c(C(F)(F)F)c3)n2)cc1`, the inhibition amounted to 2.57%.

For `O=C1NC(=O)C(c2ccc(Cl)cc2)=C1Nc1ccc(Cl)c(C(=O)O)c1`, the inhibition worked out at 1.31%.

Turning to `COC(=O)Nc1nc2cc(Oc3cccc(NC(=O)Nc4cc(C(F)(F)F)ccc4F)c3)ccc2[nH]1`, the inhibition came to 0.57%.

Take `O=C1NC(=O)C(c2cccc(Cl)c2)=C1Nc1ccc(O)c(Cl)c1`: the inhibition was found to be 4.37%.

In the case of `CCCN1CCC=C(c2ccc(Nc3nc(Nc4ccccc4C(N)=O)c4cc[nH]c4n3)c(C)c2)C1`, the inhibition was 6.92%.

As to `Nc1nc(-c2ccc3c(c2)C(=Cc2cc(Br)c(O)c(Br)c2)C(=O)N3)cs1`, the inhibition is -0.11%.

`O=C1NC(=O)C(c2ccccc2Cl)=C1Nc1cccc(O)c1`: the inhibition stood at 2.9%.

As to `CCc1cccc(NC(=O)Nc2ccc(Oc3ccc4nc(NC(=O)OC)[nH]c4c3)cc2)c1`, the inhibition came out at 3.09%.

In the case of `CC1=C(C(=O)Nc2ccc3[nH]ncc3c2)C(c2ccc3ccccc3c2)CC(=O)N1` (stereo unspecified), the inhibition worked out at 9.54%.

On to `CS(=O)(=O)Nc1ccc(N/C=C2\C(=O)Nc3ccccc32)cc1`, for which the inhibition turned out to be 1.57%.

Take `COc1cc2c(cc1Nc1nc(N3CCc4ccccc43)c3cc[nH]c3n1)N(C(=O)CN(C)C)CC2`: the inhibition is 3.52%.

With `CCN1CCC(CC(=O)Nc2n[nH]c3nc(-c4cccs4)c(Br)cc23)CC1`, the inhibition is -1.64%.

With `NCc1ccc(-c2nc(-c3ccc(Cl)c(O)c3)c(-c3ccncc3)[nH]2)cc1`, the inhibition amounted to 0.23%.

Regarding `COC(=O)Nc1nc2cc(Oc3ccc(NC(=O)Nc4cccc(C(=O)O)c4)cc3)ccc2[nH]1`, the inhibition is -1.47%.

Consider `O=C(Nc1n[nH]c2nc(-c3ccco3)c(Br)cc12)C1CC1`, for which the inhibition is 6.29%.

`CCn1c(-c2nonc2N)nc2cnc(Oc3cccc(NC(=O)c4ccc(OCCN5CCOCC5)cc4)c3)cc21`: the inhibition was 3.36%.

With `COc1cccc(-n2ncc3c(N/N=C/c4cccc(F)c4)ncnc32)c1`, the inhibition was determined as 0.54%.

With `Nc1ncnc2occ(-c3ccc(NC(=O)Nc4cccc(C(F)(F)F)c4)cc3)c12`, the inhibition turned out to be 7.97%.

As for `CCn1c(-c2nonc2N)nc2cncc(C(=O)N3CC[C@H](N)C3)c21`, the inhibition was 3.72%.

As to `COc1cc2ncn(-c3cc(O[C@@H](C)c4ccccc4Cl)c(C(N)=O)s3)c2cc1OC`, the inhibition was 6.87%.

In the case of `CCCN1CCC(Oc2cc(Nc3nc(Nc4cccc(F)c4C(N)=O)c4cc[nH]c4n3)c(OC)cc2Cl)CC1`, the inhibition came to 0.52%.

Take `[O-][S+]1CCN(Cc2ccc(-c3ccc4ncnc(Nc5ccc(OCc6ccccc6)c(F)c5)c4c3)o2)CC1`: the inhibition was found to be 3.41%.

On to `Cc1ccc(C(=O)NC2CCCCC2)cc1-c1ccc(C(=O)NCC2CC2)cc1`, for which the inhibition was 4.11%.

As to `CNC(=O)c1cncc(/C=C/c2c(Cl)cccc2Cl)c1`, the inhibition turned out to be 5.62%.

As for `CN(C)c1cc2c(Nc3ccc4nc(Cc5ccccc5)[nH]c4c3)ncnc2cn1`, the inhibition amounted to 7.84%.

For the compound `CCn1c(-c2nonc2N)nc2ccncc21`, the inhibition is 0.49%.

With `Fc1cccc(COc2ccc(Nc3ncnc4sc(-c5cccs5)cc34)cc2Cl)c1`, the inhibition worked out at 0.4%.

`Cc1ccc(NC(=O)c2ccnc(N3CCCC3)c2)cc1-c1ccc(C(=O)NCC2CC2)cc1`: the inhibition was determined as 6.97%.

The target is the same in another experiment. The settings on record: at 1 µM.
With `CS(=O)(=O)CCN(CC#N)Cc1ccc(-c2ccc3ncnc(Nc4ccc(OCc5cccc(F)c5)c(Cl)c4)c3c2)o1`, the inhibition was -0.34%.

For the compound `CC(=O)Nc1cccc(C#Cc2cncnc2Nc2ccc(OCc3cccc(F)c3)c(Cl)c2)n1`, the inhibition was -2.39%.

For `COc1ccccc1Nc1ncc(-c2ccccc2)o1`, the inhibition amounted to 13.1%.

As to `NS(=O)(=O)c1cccc(-c2ccc3c(NC(=O)C4CC4)n[nH]c3c2)c1`, the inhibition stood at 0.44%.

As for `Cc1nnc(-c2ccc(C)c(-c3ccc(C(=O)Nc4cccc(C#N)c4)cc3)c2)o1`, the inhibition came to 3.98%.

With `COc1ccc(-c2nn3ncccc3c2-c2ccnc(Nc3ccc(Cl)c(C(F)(F)F)c3)n2)cc1`, the inhibition was 4.12%.

For `O=C1NC(=O)C(c2ccc(Cl)cc2)=C1Nc1ccc(Cl)c(C(=O)O)c1`, the inhibition turned out to be 2.66%.

In the case of `COC(=O)Nc1nc2cc(Oc3cccc(NC(=O)Nc4cc(C(F)(F)F)ccc4F)c3)ccc2[nH]1`, the inhibition was 1.54%.

Regarding `O=C1NC(=O)C(c2cccc(Cl)c2)=C1Nc1ccc(O)c(Cl)c1`, the inhibition was found to be 21.3%.

For `CCCN1CCC=C(c2ccc(Nc3nc(Nc4ccccc4C(N)=O)c4cc[nH]c4n3)c(C)c2)C1`, the inhibition turned out to be 6.81%.

Regarding `Nc1nc(-c2ccc3c(c2)C(=Cc2cc(Br)c(O)c(Br)c2)C(=O)N3)cs1`, the inhibition came out at 1.45%.

Regarding `O=C1NC(=O)C(c2ccccc2Cl)=C1Nc1cccc(O)c1`, the inhibition was 2.97%.

`CCc1cccc(NC(=O)Nc2ccc(Oc3ccc4nc(NC(=O)OC)[nH]c4c3)cc2)c1`: the inhibition is 6.95%.

As to `CC1=C(C(=O)Nc2ccc3[nH]ncc3c2)C(c2ccc3ccccc3c2)CC(=O)N1` (stereo unspecified), the inhibition is 22.8%.

Regarding `CS(=O)(=O)Nc1ccc(N/C=C2\C(=O)Nc3ccccc32)cc1`, the inhibition was 25.5%.

For the compound `COc1cc2c(cc1Nc1nc(N3CCc4ccccc43)c3cc[nH]c3n1)N(C(=O)CN(C)C)CC2`, the inhibition was 0.84%.

As for `CCN1CCC(CC(=O)Nc2n[nH]c3nc(-c4cccs4)c(Br)cc23)CC1`, the inhibition is -1.77%.

For `NCc1ccc(-c2nc(-c3ccc(Cl)c(O)c3)c(-c3ccncc3)[nH]2)cc1`, the inhibition came to 5.11%.

Regarding `COC(=O)Nc1nc2cc(Oc3ccc(NC(=O)Nc4cccc(C(=O)O)c4)cc3)ccc2[nH]1`, the inhibition came to 11.9%.

On to `O=C(Nc1n[nH]c2nc(-c3ccco3)c(Br)cc12)C1CC1`, for which the inhibition stood at 7.26%.

With `CCn1c(-c2nonc2N)nc2cnc(Oc3cccc(NC(=O)c4ccc(OCCN5CCOCC5)cc4)c3)cc21`, the inhibition is 1.9%.

As to `COc1cccc(-n2ncc3c(N/N=C/c4cccc(F)c4)ncnc32)c1`, the inhibition is -0.4%.

For the compound `Nc1ncnc2occ(-c3ccc(NC(=O)Nc4cccc(C(F)(F)F)c4)cc3)c12`, the inhibition came to 34.4%.

In the case of `CCn1c(-c2nonc2N)nc2cncc(C(=O)N3CC[C@H](N)C3)c21`, the inhibition is 2.58%.

On to `COc1cc2ncn(-c3cc(O[C@@H](C)c4ccccc4Cl)c(C(N)=O)s3)c2cc1OC`, for which the inhibition came to 24.3%.

Regarding `CCCN1CCC(Oc2cc(Nc3nc(Nc4cccc(F)c4C(N)=O)c4cc[nH]c4n3)c(OC)cc2Cl)CC1`, the inhibition turned out to be 0.96%.

`[O-][S+]1CCN(Cc2ccc(-c3ccc4ncnc(Nc5ccc(OCc6ccccc6)c(F)c5)c4c3)o2)CC1`: the inhibition turned out to be 2.82%.

For the compound `Cc1ccc(C(=O)NC2CCCCC2)cc1-c1ccc(C(=O)NCC2CC2)cc1`, the inhibition was 4.7%.

For the compound `CNC(=O)c1cncc(/C=C/c2c(Cl)cccc2Cl)c1`, the inhibition was found to be 1.39%.

`CN(C)c1cc2c(Nc3ccc4nc(Cc5ccccc5)[nH]c4c3)ncnc2cn1`: the inhibition was 11.4%.

Turning to `CCn1c(-c2nonc2N)nc2ccncc21`, the inhibition is 0.64%.

As to `Fc1cccc(COc2ccc(Nc3ncnc4sc(-c5cccs5)cc34)cc2Cl)c1`, the inhibition worked out at 6.81%.

As to `Cc1ccc(NC(=O)c2ccnc(N3CCCC3)c2)cc1-c1ccc(C(=O)NCC2CC2)cc1`, the inhibition came to 4.11%.
